From PubChem BioAssay (NCATS)
Values joined by “and” are separate entries in the source; they are usually repeats but may differ in a detail not shown here. Equal entries are not always repeated. Inconclusive results are not listed. Where a structure was tested more than once in an assay, its records may differ in their call. Active and inactive are the calls of the source. Calls come from the whole dose curve; as a rule, active = well fitted curve in the direction sought with a large enough effect; inconclusive = small, poorly fitted or top-dose-only effect, or another doubt; inactive = no such curve, though single readings can be large; an effect the other way counts as inactive or inconclusive.

Tests used:
[1] = system: CRL-7250; experiment: Cytotoxic Profiling of Annotated Libraries Using Quantitative High-Throughput Screening (AID 1296008); conditions: Five cell lines viability, CellTiter-Glo ATP luminescence, 48-72 h; max response: active compounds read low; note: nearly all actives have a fitted effect of over 60% in size; note: potency is the fitted concentration of half-maximal effect; for max response: % is set by controls: 0 for no effect and ±100 for the full control effect
Summary of the method: (§1)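 Cytotoxicity was measured as CellTiter-Glo ATP luminescence, read after 10 min at room temperature. Compound treatment of the cells lasted 48 or 72 hr at 37 degrees Celsius in a qHTS format.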

[2] = system: HaCat; experiment: as above; conditions: Five cell lines viability, CellTiter-Glo ATP luminescence, 48-72 h; max response: active compounds read low
Summary of the method: as §1

[3] = system: KB-3-1; experiment: as above; conditions: Five cell lines viability, CellTiter-Glo ATP luminescence, 48-72 h; max response: active compounds read low
Summary of the method: as §1

[4] = system: NIH3T3; experiment: as above; conditions: Five cell lines viability, CellTiter-Glo ATP luminescence, 48-72 h; max response: active compounds read low
Summary of the method: as §1

[5] = system: HACAT; experiment: qHTS assay to identify novel small-molecules to repurpose for Merkel cell carcinoma treatment (AID 1296009); conditions: MCC and control cell lines, CellTiter-Glo viability, 72 h; at 44.8 µM (top of the series) unless noted; note: nearly all actives have a fitted effect of over 60% in size; note: potency is the fitted concentration of half-maximal effect
Summary of the method: (§2)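 Cell viability, measured as CellTiter-Glo luminescence, was normalized between DMSO and no-cell wells. The cells had been exposed to 8- or 11-point compound dilutions for 72 hr at 37 degree celsius.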

[6] = system: MCC-13; experiment: as above; conditions: MCC and control cell lines, CellTiter-Glo viability, 72 h; series mostly up to 46 µM
Summary of the method: as §2

[7] = system: MCC-26; experiment: as above; conditions: MCC and control cell lines, CellTiter-Glo viability, 72 h; series mostly up to 46 µM
Summary of the method: as §2

[8] = system: MKL-1; experiment: as above; conditions: MCC and control cell lines, CellTiter-Glo viability, 72 h; series mostly up to 46 µM
Summary of the method: as §2

[9] = system: MKL-2; experiment: as above; conditions: MCC and control cell lines, CellTiter-Glo viability, 72 h; series mostly up to 46 µM
Summary of the method: as §2

[10] = system: UISO; experiment: as above; conditions: MCC and control cell lines, CellTiter-Glo viability, 72 h; series mostly up to 46 µM
Summary of the method: as §2

[11] = system: WaGa; experiment: as above; conditions: MCC and control cell lines, CellTiter-Glo viability, 72 h; series mostly up to 46 µM
Summary of the method: as §2

[12] = system: C33A; experiment: Primary qHTS to identify gynecologic anti-cancer compounds using libraries of approved drugs and bioactive compounds (AID 1345084); conditions: Gynecologic cancer cell panel viability, ATPlite luminescence, 48 h; series mostly up to 57.5 µM; note: % is set by controls: 0 for no effect and ±100 for the full control effect; nearly all actives have a fitted effect of over 55% in size
Summary of the method: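 In this quantitative HTS, cell killing is estimated from loss of ATP-dependent luciferase light. Cells see five compound concentrations over a 48 h exposure.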

[13] = system: NIH3T3; experiment: qHTS assay to identify novel small-molecules to repurpose for Merkel cell carcinoma treatment (AID 1296009); conditions: MCC and control cell lines, CellTiter-Glo viability, 72 h; at 44.8 µM (top of the series) unless noted; note: nearly all actives have a fitted effect of over 60% in size; note: potency is the fitted concentration of half-maximal effect
Summary of the method: as §2

[14] = system: HEK293; experiment: Cytotoxic Profiling of Annotated Libraries Using Quantitative High-Throughput Screening (AID 1296008); conditions: Five cell lines viability, CellTiter-Glo ATP luminescence, 48-72 h; max response: active compounds read low; note: nearly all actives have a fitted effect of over 60% in size; note: potency is the fitted concentration of half-maximal effect; for max response: % is set by controls: 0 for no effect and ±100 for the full control effect
Summary of the method: as §1

[15] = system: SC27B; experiment: qHTS profiling for inhibitors of Plasmodium falciparum proliferation (AID 504749); conditions: P. falciparum in erythrocytes, SYBR Green DNA, 72 h; series mostly up to 28.7 µM
Summary of the method: (§3)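 SYBR Green fluorescence of parasite DNA, read after lysis and overnight dark incubation, measured growth over 72 h in erythrocyte culture at 0.3% parasitemia and 2.5% hematocrit. Data normalised to DMSO and 0.29 uM artemisinin, with plate-drift correction.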

[16] = system: TAB109; experiment: as above; conditions: P. falciparum in erythrocytes, SYBR Green DNA, 72 h; series mostly up to 28.7 µM
Summary of the method: as §3

[17] = system: TAB113; experiment: as above; conditions: P. falciparum in erythrocytes, SYBR Green DNA, 72 h; series mostly up to 28.7 µM
Summary of the method: as §3

[18] = system: TAB165; experiment: as above; conditions: P. falciparum in erythrocytes, SYBR Green DNA, 72 h; series mostly up to 28.7 µM
Summary of the method: as §3

[19] = system: W2; experiment: as above; conditions: P. falciparum in erythrocytes, SYBR Green DNA, 72 h; series mostly up to 28.7 µM
Summary of the method: as §3

COc1c(Cl)cc2c([nH]c3cnccc32)c1NC(=O)c1cccnc1C
inactive: outcome [1] | outcome [2] | max response [3] 9.41% | outcome [3] | max response [4] -6% and -16.3% | outcome [5] | Potency [6] | Potency [7] | Potency [8] | Potency [9] | Potency [10] | Potency [11] | Potency [12]

O=C(C=Cc1ccc(/C=C/C(=O)Nc2ccc(C3=NCCN3)cc2)cc1)Nc1ccc(C2=NCCN2)cc1
inactive: outcome [1] | max response [2] -9.67% | outcome [3] | outcome [4] | Potency [6] | Potency [7] | Potency [8] | Potency [9] | outcome [13] | Potency [10] | Potency [11]

COc1cc(Oc2ccnc3cc(OC)c(OC)cc23)ccc1NC(=O)NC(C)c1nccs1 (centres undefined)
inactive: max response [1] -3.15% and -18.6% | outcome [2] | outcome [4] | outcome [5] | Potency [6] | Potency [7] | Potency [8] | Potency [9] | outcome [13] | Potency [11] | Potency [12]

Cn1cnc2c(F)c(Nc3ccc(Br)cc3Cl)c(C(=O)NOCCO)cc21
inactive: max response [14] -14.9% | max response [3] -17.4% and -1.76% | Potency [7] | Potency [8] | Potency [9] | Potency [10] | Potency [11] | Potency [12]
active: Potency [14] 1.32 µM | Potency [2] 1.48 µM | Potency [3] 9.35 µM | Potency [4] 4.18 µM

CN(C)c1ccc(Nc2nc(N)n(C(=O)c3c(F)cccc3F)n2)cc1
inactive: max response [1] 4.97% | Potency [7] | Potency [9] | Potency [10] | Potency [12]
active: Potency [4] 10.5 µM

N#CC[C@H](C1CCCC1)n1cc(-c2ncnc3[nH]ccc23)cn1
inactive: max response [1] -20.9% and 3.07% | max response [2] 0.777% | outcome [2] | outcome [5] | Potency [6] | Potency [7] | Potency [8] | Potency [9] | Potency [11] | Potency [12]

CN(C)c1ccc(C2Nc3ccc4ccccc4c3C3=C2C(=O)CC(C)(C)C3)cc1Br (centres undefined)
inactive: max response [1] -23.7% and -20.8% | max response [2] -24.3% and -7.34% | max response [3] 1.11% and -17.2% | max response [4] -6.99% and -2.22% | Potency [6] | Potency [7] | Potency [8] | Potency [9] | Potency [10] | Potency [11] | Potency [12]

CCC(C)N(C)C(=O)c1cc2ccccc2c(-c2ccccc2Cl)n1 (centres undefined)
inactive: max response [1] 0.969% | outcome [2] | max response [3] 3.08% | max response [4] -14% | outcome [5] | Potency [6] | Potency [7] | Potency [8] | Potency [9] | Potency [10] | Potency [11]

O=S(=O)(N=Cc1c(O)ccc2ccccc12)c1cccs1
inactive: max response [1] -0.432% | max response [2] -24.1% | max response [3] 0.0321% | outcome [4] | Potency [6] | Potency [7] | Potency [8] | Potency [9] | outcome [13] | Potency [11]

Cc1ccc(NC(=O)c2cccc(C(C)(C)C#N)c2)cc1Nc1ccc2ncn(C)c(=O)c2c1
active: Potency [2] 13.2 µM | Potency [4] 16.6 µM
inactive: Potency [7] | Potency [8] | Potency [9] | Potency [11]

CCC(C)(C)C(=O)O[C@H]1C[C@@H](C)C=C2C=C[C@H](C)[C@H](CC[C@@H]3C[C@@H](O)CC(=O)O3)[C@H]21
inactive: Potency [12]

CC(C)C[C@H](NC(=O)[C@@H](O)[C@H](N)Cc1ccccc1)C(=O)O
inactive: Potency [6] | Potency [7] | Potency [8] | Potency [11]
active: Potency [15] 7.94 µM | Potency [16] 6.31 µM | Potency [17] 7.08 µM | Potency [18] 5.01 µM | Potency [19] 1.69 µM

O=C(Nc1cccnc1)N1CCC(Cc2cccc(Oc3ccc(C(F)(F)F)cn3)c2)CC1
active: Potency [14] 10.5 µM and 8.2 µM | Potency [9] 16.6 µM | Potency [10] 16.6 µM
inactive: max response [2] -12.8% | Potency [7]

c1ccc(-c2nn3c(c2-c2ccnc4cc(OCCN5CCOCC5)ccc24)CCC3)nc1
inactive: max response [2] -14.5% | max response [3] 6.43% | Potency [6] | Potency [7] | Potency [8] | Potency [9]
active: Potency [4] 5.26 µM | Potency [11] 14.8 µM
